Inconclusive results are not listed. Entries that show only a call come without a potency. Activity calls are given as the source filed them. Calls follow the shape of the dose curve; as a rule, active = well fitted cell-killing curve with a large enough effect; inconclusive = small, poorly fitted or top-dose-only effect, or effect the other way; inactive = no such curve, though single readings can be large or run the other way.
Assay: Quantitative High-Throughput drug screen in 47 multiple myeloma cell lines against the NCATS MIPE library collection: ARP1_JJKsccF8 cell viability assay (AID 1918928; also: nearly all actives have a fitted effect of over 40% in size)
Conditions: ARP1 myeloma cells viability, CellTiter-Glo ATP, 48 h; series mostly up to 45.8 µM
Text: PI: Beverly A. Mock Ph.D.
Laboratory of Cancer Biology and Genetics,
Center for Cancer Research, National Cancer Institute,
National Institute of Health, Bethesda, Maryland
Drug resistance and disease progression are common in multiple myeloma (MM) patients, underscoring the need for new therapeutic combinations. […] We hypothesized that effective combinations would reduce MYC expression and enhance p16 activity. […] These preclinical data identify potentially useful drug combinations for evaluation in drug-resistant MM and reveal potential mechanisms of combined drug sensitivity.
Described herein is the primary MIPE qHTS used to cherrypick compounds. Validated compounds were then further tested for potential synergistic activiy.
[1] Peat TJ, Gaikwad SM, Dubois W, Gyabaah-Kessie N, Zhang S, Gorjifard S, Phyo Z, Andres M, Hughitt VK, Simpson RM, Miller MA, Girvin AT, Taylor A, Williams D, D'Antonio N, Zhang Y, Rajagopalan A, Flietner E, Wilson K, Zhang X, Shinn P, Klumpp-Thomas C, McKnight C, Itkin Z, Chen L, Kazandijian D, Zhang J, Michalowski AM, Simmons JK, Keats J, Thomas CJ, Mock BA. Drug combinations identified by high-throughput screening promote cell cycle transition and upregulate Smad pathways in myeloma. Cancer Lett. 2023 Aug 1;568:216284. doi: 10.1016/j.canlet.2023.216284. Epub 2023 Jun 24. PMID: 37356470; PMCID: PMC10408729.
SEQUENCE No. (e.g., 1, 2, 3, etc.); […] (e.g., Cells, Incubation, Reagent, etc.); VALUE and DESCRIPTION.
1; Cells; 5 uL; white, solid bottom 1536-well Greiner assay plate.
2; Compounds; 23 nL; Kalypsis pin tool (Wako USA) equipped with a 1536-well pin head to transfer to the assay plates.
3; Incubation; 48 hours; 37C incubation.
4; Reagent;5uL; CellTiter Glo (Promega).
5; Detector; 425V; Luminescence; Viewlux PerkinElmer.
NOTES (numbers refer to Sequence numbers above)
1. The cell-based screening methods employed in this study were like those previously published. Briefly, the corresponding myeloma cell lines were screened in 1,536-well plates with 500 cells, 5-uL per well for inhibition of cell viability (assessed by measuring ATP levels with CellTiterGlo).
2. NCATS MIPE 4.0 library of approved and investigational drugs were added using the Kalypsis pin tool. Wells treated with DMSO only for 100% viability and media only cells for 0% viability were used as controls.
3. The assay plates were covered and incubated for 48 hours in a 37C, 5% CO2 incubator with controlled humidity.
4. After 48 hours, CellTilter-GloTM luminescent substrate mix (Promega) reagent was added to the assay plate and plates we incubated for 5 min at room temperature.
5. Signal was measured as median relative luminescence units on a ViewLux (PerkinElmer) multiplate reader.
[1] Heske CM, Davis MI, Baumgart JT, Wilson K, Gormally MV, Chen L, Zhang X, Ceribelli M, Duveau DY, Guha R, Ferrer M, Arnaldez FI, Ji J, Tran HL, Zhang Y, Mendoza A, Helman LJ, Thomas CJ. Matrix Screen Identifies Synergistic Combination of PARP Inhibitors and Nicotinamide Phosphoribosyltransferase (NAMPT) Inhibitors in Ewing Sarcoma. Clin Cancer Res. 2017 Dec 1;23(23):7301-7311. doi: 10.1158/1078-0432.CCR-17-1121. Epub 2017 Sep 12. PMID: 28899971; PMCID: PMC6636827.
Potency is read from the fitted curve at half-maximal effect.

Row | Structure (SMILES) | Potency
1 | O=C(NCCCCN1CCOCC1)c1cc2ccccc2o1 | inactive
2 | COc1cc(Cl)cn2c(-c3cccc(NC4CNC4)n3)cnc12 | inactive
3 | Cc1cnc(CNC(=O)c2c(=O)c3ccc(N4CCCN(C)CC4)nc3n3c2sc2ccccc23)cn1 | 9.11 µM (active)
4 | C[C@@]1(c2cc(-c3cncnc3)c(F)cc2F)CCSC(N)=N1 | inactive
5 | COC(=O)[C@H](c1ccccc1Cl)N1CCc2sccc2C1 | inactive
6 | CCC[C@H](Nc1nc(-c2ccc(NC(=O)NCC)c(OC)c2)ncc1C)c1cccnc1 | 0.0083 µM (active)
7 | NC1(C(=O)N[C@@H](CCO)c2ccc(Cl)cc2)CCN(c2ncnc3[nH]ccc23)CC1 | 2.09 µM (active)
8 | CCCCC(F)(F)[C@@]1(O)CC[C@H]2[C@H](CC(=O)[C@@H]2CCCCCCC(=O)O)O1 | inactive
9 | COc1cc(CNC(=O)CCCCC=CC(C)C)ccc1O | inactive
10 | COC(=O)N1CCN(Cc2cccc(NC(=O)Nc3ccc(C)nc3)c2F)CC1 | inactive
11 | OC[C@H]1O[C@@H](O[C@H]2[C@@H](O)[C@@](O)(CO)O[C@@H]2CO)[C@H](O)[C@@H](O)[C@@H]1O | inactive
12 | CC(C)c1onc(-c2c(Cl)cccc2Cl)c1COc1ccc(C=Cc2cccc(C(=O)O)c2)c(Cl)c1 | inactive
13 | CN1CCN(c2ncc(-c3cc(Cl)cc(Cl)c3Cl)c(N)n2)CC1 | inactive
14 | Cc1ccc(S(=O)(=O)OCC(=O)Nc2ccc(C(=O)O)c(O)c2)cc1 | inactive
15 | CNC(=O)[C@H](CC1=CN=C2C=CCC=C12)NC(=O)[C@@H](CC(=O)NO)CC(C)C | inactive
16 | C=C[C@@H]1CN2CCC1C[C@@H]2C(O)c1ccnc2ccc(OC)cc12 (stereo not given in full) | 1.87 µM (active)
17 | CN[C@H]1[C@@H](O[C@@H]2[C@H](O[C@@H]3[C@@H](O)[C@@H](O)[C@@H](N=C(N)N)[C@@H](O)[C@@H]3N=C(N)N)O[C@H](C)[C@@]2(O)C=O)O[C@@H](CO)[C@@H](O)[C@H]1O | inactive
18 | COc1ccc(-c2nc3ccc(C4=NNC(=O)CC4C)cc3[nH]2)cc1 (stereo not given) | inactive
19 | C[C@@H](O[C@H]1OCCN(Cc2n[nH]c(=O)[nH]2)[C@@H]1c1ccc(F)cc1)c1cc(C(F)(F)F)cc(C(F)(F)F)c1 | 26.4 µM (active)
20 | CCNC(=O)Nc1ccc(Oc2ncnc(N)c2C=NOC)cc1Cl | 20.9 µM (active)

Row | Structure (SMILES) | Potency
21 | CC(=O)OCC(=O)[C@@]12OC(C)(C)O[C@H]1C[C@H]1[C@@H]3C[C@H](F)C4=CC(=O)C=C[C@]4(C)[C@@]3(F)[C@@H](O)C[C@@]12C | 0.0264 µM (active)
22 | COc1cc2ncnc(Nc3cc(Br)c(O)c(Br)c3)c2cc1OC | 1.32 µM (active)
23 | CNC(=O)c1cc(Oc2ccc(NC(=O)Nc3ccc(Cl)c(C(F)(F)F)c3)c(F)c2)ccn1 | 23.5 µM (active)
24 | Cc1cnc(-c2cc(N3CCN(C(=O)CCS(C)(=O)=O)CC3)ncc2Cl)c(C)c1 | inactive
25 | NCc1c[nH]c(=S)n1[C@H]1CCc2c(F)cc(F)cc2C1 | 18.7 µM (active)
26 | N#CC1(c2cccc(C(=O)Nc3cc(Oc4ccc5nc(NC(=O)C6CC6)sc5n4)ccc3F)c2Cl)CC1 | 9.35 µM (active)
27 | O=[N+]([O-])c1ccc(Nc2ccccc2-c2ccccc2)c2nonc12 | inactive
28 | C[C@@H]1[C@H](O)[C@@H](C)C=CC=CC=CC=CC=CC=CC=C[C@H](O[C@@H]2O[C@H](C)[C@H](O)[C@H](N)[C@@H]2O)C[C@@H]2O[C@](O)(C[C@@H](O)C[C@@H](O)[C@H](O)CC[C@@H](O)C[C@@H](O)CC(=O)O[C@H]1C)C[C@H](O)[C@@H]2C(=O)O | 7.43 µM (active)
29 | Cc1ccc(NC(=O)c2ccc(CN3CCN(C)CC3)cc2)cc1Nc1nc(-c2cccnc2)cs1 | 23.5 µM (active)
30 | COc1cc2c(cc1OC)[C@@H]1Cc3ccc(OC)c(OC)c3CN1CC2 | 13.2 µM (active)
31 | CN1CC(=O)NC1=NC(=O)Nc1cccc(Cl)c1 | 20.9 µM (active)
32 | CC[C@]1(O)C[C@H]2CN(CCC3=c4ccccc4=N[C]3[C@@](C(=O)OC)(c3cc4c(cc3OC)N(C)[C@H]3[C@@](O)(C(N)=O)[C@H](O)[C@]5(CC)C=CCN6CC[C@]43[C@@H]65)C2)C1 | 0.0105 µM (active)
33 | O=S(=O)(NCCNCC=Cc1ccc(Br)cc1)c1cccc2cnccc12 | 16.6 µM (active)
34 | CCc1cc(-c2n[nH]c(C)c2-c2ccc3c(c2)OCCO3)c(O)cc1O | 2.96 µM (active)
35 | NC(N)=Nc1nc(CSCCC(N)=NS(N)(=O)=O)cs1 | inactive
36 | CCCCC[C@H](O)C=C[C@H]1[C@H](O)CC(=O)[C@H]1CCCCCCC(=O)O | 23.5 µM (active)
37 | OCCn1cc(-c2ccc3c(c2)CCC3=NO)c(-c2ccncc2)n1 | inactive
38 | Cc1cn([C@@H]2C[C@@H](O)[C@H](CO)O2)c(=O)[nH]c1=O | inactive
39 | CN(C)CCOc1ccc(C(=C(CCCl)c2ccccc2)c2ccccc2)cc1 | inactive
40 | NC(=O)c1ccc(N(C(N)=O)c2c(F)cccc2F)nc1-c1ccc(F)cc1F | inactive

— PubChem BioAssay (NCATS)
